The panel holds about 83,000 compounds, 20% with a hit somewhere; the sample as a whole holds those more often.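 Negative percent growth values reflect cell death: -40 means 40% of the cells present at the start died, and -100 means all died.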 Activity calls are given as the source filed them. How the source made its calls: active means growth percent below 10; inactive means the rest.
The molecules below were run on NCI-H23 lung (assay: NCI-60 one-dose screen, 48 h (100 = growth as untreated, 0 = no growth, -100 = all killed)). Settings: 10 µM unless noted.
With `C[C@@H]1O[C@@H](O[C@@H]2C[C@H](c3ccc4c(c3O)C(=O)C3=C(C4=O)[C@@]4(O)C(=O)C[C@](C)(O)C[C@@]4(O)C=C3)O[C@H](C)[C@H]2O)CC[C@@H]1O[C@H]1C[C@@H](O)[C@H](O)[C@@H](C)O1` the growth was 100% (inactive).
In the case of `CC(=O)OC(c1ccccc1)C1CCOC1=O` (stereo not given), the growth is reported as 93.8% (inactive).
In the case of `C=CCN1C(=O)c2cccc3c(N4CCOCC4)ccc(c23)C1=O`, the growth is reported as 8.01% (active).
In the case of `O=C(CCSc1nnc2n(Cc3ccccc3)c(=O)c3c4c(sc3n12)CCCC4)N1CCN(c2ccccc2)CC1`, the growth is reported as 102% (inactive).
With `CC1=CCC(OC(=O)C(C)(C)CC(O)(C(C)O)C(O)C2(C)C=CC(Cc3ccc(C(C)C)cc3)(C(C)C)CC2)(C(C)C)CC1` (stereo not given) the growth was 95.6% (inactive).
For `c1ccc(CCNc2c3ccccc3nc3ccccc23)cc1`, the growth was 38.6% (inactive).
With `CCCCNc1nnc2n(Cc3ccccc3)c(=O)c3c4c(sc3n12)CCCC4` the growth was 45.5% (inactive).
With `COc1ccc2cc(-c3ccnc4c(N=Nc5ccc(Cl)cc5)c(N)nn34)ccc2c1` the growth was 108% (inactive).
`CCO/C=N/C1=C(C#N)C(c2ccc(F)cc2)c2sc3c(F)cccc3c2O1` (stereo not given) was tested, and the growth was 61.2% (inactive).
In the case of `COc1cc2nc3sc(C(=O)Nc4ccc(C(=O)OC(C)C)cc4)c(C(=O)Nc4ccc(Cl)cc4C)n3c(=O)c2cc1OC`, the growth is reported as 72.1% (inactive).
`O=C(c1c[nH]c2ccccc12)c1n[nH]c(=S)n1-c1cccc(Br)c1` was tested, and the growth was 87.2% (inactive).
In the case of `O=c1cc(-c2ccccc2)[nH]c2ncc(-c3ccc(F)cc3)n12`, the growth is reported as 72.2% (inactive).
`Clc1c(Cl)[n+](Cc2ccc3ccccc3c2)cn1Cc1ccc2ccccc2c1` was tested, and the growth was 32.8% (inactive).
With `COc1ccc(/C=C/C(=O)c2cc(OC)c(OC)c(OC)c2)cc1OCC(=O)Nc1nc2ccc(OC(F)(F)F)cc2s1` the growth was 11.5% (inactive).
In the case of `COc1cccc(Nc2ncnc3cc(NC(=O)CCl)ccc23)c1`, the growth is reported as -50.9% (active).
With `COc1cc(/C=C/C(=O)c2ccc(-n3cc(CN4CCN(c5cc6c(cc5F)c(=O)c(C(=O)O)cn6C5CC5)CC4)nn3)cc2)ccc1O` the growth was 91.4% (inactive).
For `C=C(C)[C@@H]1CCC[C@]2(C(=O)O)CC[C@]3(C)[C@@H](CC[C@@H]4[C@@]5(C)C/C(=C/c6ccncc6)C(=O)C(C)(C)[C@@H]5CC[C@]43C)[C@@H]12`, the growth was 20.9% (inactive).
`O=C(N/N=C\c1cccc([N+](=O)[O-])c1)N/N=C/c1cccc([N+](=O)[O-])c1` was tested, and the growth was 101% (inactive).
For `O=C(Cn1nnc2ccccc21)N/N=C/c1c[nH]c2ccccc12`, the growth was 71% (inactive).
For `Cn1cc(-c2csc(-c3c[nH]c4ccc(F)cc34)n2)c2ccnc(Cl)c21`, the growth was 64.2% (inactive).
`CCNC(=O)Oc1ccc(/C(=C(/CC)Cc2ccccc2)c2ccc(OCCN3CCCC3)cc2)cc1` was tested, and the growth was 101% (inactive).
`CC(=O)c1sc2sc(C(C)=O)c(C)c2c1C` was tested, and the growth was 101% (inactive).
In the case of `CN1C(=O)/C(=C/c2ccc(C(=O)Nc3ncc(Cc4cccc(Cl)c4)s3)cc2)SC1=S`, the growth is reported as 59.5% (inactive).
For `COc1ccc(C2=CC(c3cc(OC)c(OC)c(OC)c3)n3ncnc3N2)cc1` (stereo not given), the growth was 29.1% (inactive).
For `Cc1ccc(Cl)cc1NC(=O)c1sc2nc3c(cc2c1N)C(=O)CCC3`, the growth was 63% (inactive).
With `COc1ccc(/C=C/C(c2cc(OC)c(OC)c(OC)c2)n2cncn2)cc1` (stereo not given) the growth was 67% (inactive).
In the case of `Cc1ncc(C(=O)Nc2ccc(CN3CCN(C)CC3)c(C(F)(F)F)c2)cc1C#Cc1cnc(N)c2ncccc12`, the growth is reported as 38.4% (inactive).
`Cc1ccc(C(=O)c2ccc(CC(=O)NN3C(=O)c4ccccc4C3=O)n2C)cc1` was tested, and the growth was 100% (inactive).
For `CN(C)CCCC1(c2ccc(F)cc2)OCc2cc(-c3ccc4cc[nH]c4c3)ccc21` (stereo not given), the growth was 86.6% (inactive).
`O=C(/C=C/c1cccc(Cl)c1Cl)Nc1ncc(Cc2ccccc2Cl)s1` was tested, and the growth was 79.2% (inactive).
With `O=C(Nc1ccc(Cl)cc1)Oc1c(Cl)c(Cl)c(Cl)c(Cl)c1Cl` the growth was 86.1% (inactive).
In the case of `CCCCNC(=O)c1cc([N+](=O)[O-])cc(C2CCCCC2)c1O`, the growth is reported as 8.28% (active).
For `O=C1NC(=O)/C(=C/c2c(-c3ccccc3)nc3sc(COc4ccccc4)nn23)S1`, the growth was 86% (inactive).
`COc1ccc2c(c1)c(/C(O)=C1\COC(=O)C1=O)cn2Cc1ccc(F)cc1` was tested, and the growth was 110% (inactive).
With `CCN(CC)CCN1C(=O)c2cccc3c(/C=C/CN4C(=O)c5cccc6cccc(c56)C4=O)ccc(c23)C1=O` the growth was 98.1% (inactive).

Source: PubChem BioAssay (NCI)
